Experimental data from PubChem BioAssay AID2267 (National Center for Advancing Translational Sciences (NCATS), 2010).
This is one part of the list. Records with an inconclusive call do not appear. The source made the active and inactive calls. Calls come from the whole dose curve; as a rule, active = well fitted inhibition curve with a large enough effect; inconclusive = small, poorly fitted or top-dose-only effect, or effect the other way; inactive = flat fitted curve, though single readings scatter.

What follows are molecules tested against Pyruvate kinase PKM (Homo sapiens) (UniProt P14618) (assay: Secondary assay for Inhibitors of Human Pyruvate Kinase M2 isoform). Conditions: purified hPK-M2, LDH-coupled NADH fluorescence kinetic.
Pyruvate kinase PKM (Homo sapiens), sequence (P14618 whole entry, looked up, canonical isoform): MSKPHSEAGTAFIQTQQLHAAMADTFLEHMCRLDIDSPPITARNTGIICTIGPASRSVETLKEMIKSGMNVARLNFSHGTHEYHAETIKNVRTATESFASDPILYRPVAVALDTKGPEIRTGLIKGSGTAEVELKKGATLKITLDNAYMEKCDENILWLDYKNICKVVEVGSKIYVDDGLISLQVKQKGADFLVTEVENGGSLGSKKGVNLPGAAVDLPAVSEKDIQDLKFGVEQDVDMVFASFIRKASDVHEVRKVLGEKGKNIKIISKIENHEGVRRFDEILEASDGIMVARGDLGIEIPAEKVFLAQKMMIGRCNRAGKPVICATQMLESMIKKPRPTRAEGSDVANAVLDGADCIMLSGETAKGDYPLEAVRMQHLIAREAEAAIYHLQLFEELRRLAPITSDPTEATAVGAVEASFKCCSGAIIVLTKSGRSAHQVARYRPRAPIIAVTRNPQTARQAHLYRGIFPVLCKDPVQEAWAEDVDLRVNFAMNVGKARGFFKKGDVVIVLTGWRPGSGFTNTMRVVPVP
Excerpt: NIH Chemical Genomics Center [NCGC] Matthew G. Vander Heiden, M.D., Ph.D. [Harvard Medical School, 77 Avenue Louis Pasteur, Boston, MA 02115] MLPCN Grant: 1 R03 MH085679-01 NCGC Assay Overview: Human pyruvate kinase muscle 2 (hPK-M2)enzyme was supplied as a highly purified (>95% pure) preparation from Harvard Medical School and a secondary assay was used to evaluate compounds. This assay couples the formation of pyruvate from hPK-M2 using lactate dehydrogenase (LDH) and NADH. The depletion of NADH is followed in a fluorescent-based kinetic assay that follows the formation of pyruvate to lactate, as catalyzed LDH (described by Hannaert et al., 2002)1 Pyruvate kinase substrates, PEP and ADP, were present in the assay at 0.1 mM and 4 mM respectively. In this kinetic assay initial rates were determined by following the fluorescence of NADH depletion.
NCGC Assay Protocol Summary: Three uL of substrate mix (final concentration, 50 mM Tris-Cl pH 8.0, 200 mM KCl, 15 mM MgCl2, 0.1 mM PEP, 4.0 mM ADP, and 0.2 mM NADH) was dispensed into black-solid 1536 well plates. 23 nL of compounds were delivered by a pin tool and 1 uL of enzyme mix (final concentrations, 10 nM hPK-M2 and 1 uM of LDH) was added. Plates were immediately placed in ViewLux (Perkin Elmer) and NADH fluorescence was determined at 30 second exposure intervals for between 3 and 6 minutes. Data were normalized to the basal signal.
`Cc1ccc(-c2nc3ccccn3c2Nc2ccc(F)cc2)o1` was tested, and the Potency was 7.3 µM (active).
